TRb SRC2 PPI: disrupts binding of human TR beta to SRC2 | TRbeta-SRC2 peptide binding, fluorescence polarization; receptor liganded with 1 µM T3 | Potency, µM (titrated, usually from 106 µM), for inactives: at the top dose activity change, negative = inhibition, actives largely listed as inhibitors | actives 0.065% (n = 280,000) | P10828 | AID 1469;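 also: plate controls were bound peptide for no effect and peptide without receptor for full effect; nearly all actives have a fitted effect of over 50% in size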
Target sequence (P10828 whole entry, looked up): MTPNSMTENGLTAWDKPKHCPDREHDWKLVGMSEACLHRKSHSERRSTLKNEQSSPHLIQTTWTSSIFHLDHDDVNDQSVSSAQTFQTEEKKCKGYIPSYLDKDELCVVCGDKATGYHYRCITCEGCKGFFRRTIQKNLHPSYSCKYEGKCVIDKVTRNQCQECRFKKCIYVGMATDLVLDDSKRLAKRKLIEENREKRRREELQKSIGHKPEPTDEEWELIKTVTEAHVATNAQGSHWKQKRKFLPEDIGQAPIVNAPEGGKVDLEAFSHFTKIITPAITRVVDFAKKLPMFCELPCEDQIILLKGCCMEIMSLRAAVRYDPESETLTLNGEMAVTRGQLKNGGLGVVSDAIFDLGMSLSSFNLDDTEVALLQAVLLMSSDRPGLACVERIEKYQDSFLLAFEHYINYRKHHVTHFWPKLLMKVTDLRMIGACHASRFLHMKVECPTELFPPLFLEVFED
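Binding of a 20-amino-acid Texas Red SRC2 peptide (20 nM) to TRb ligand-binding domain (0.6 uM) with agonist T3 at 1 uM was followed by fluorescence polarization after a 5 hr room-temperature incubation.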
Tau ThT inhib: tau fibrillization inhibition (ThT binding) | Potency, µM (highest dose often 57.4 µM), without a hit: at the highest dose activity, negative = inhibition, usual class: inhibitors | actives 2.1% (n = 270,000) | recombinant tau K18 P301L, heparin-induced fibrillization, ThT fluorescence | AID 1460 | P10636; also: nearly all actives have a fitted effect of over 55% in size
Target sequence (P10636 561-689 P618L limits assumed): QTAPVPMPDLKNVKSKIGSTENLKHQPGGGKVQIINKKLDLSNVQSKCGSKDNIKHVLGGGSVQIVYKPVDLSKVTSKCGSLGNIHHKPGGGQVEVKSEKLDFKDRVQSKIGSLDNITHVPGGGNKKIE
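In this qHTS, human K18 P301L tau is incubated with compound and heparin for 6 hr at 37 C, and Thioflavin T fluorescence then reports fibril load.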
Tau fibril FP: tau fibrillization inhibition (FP); P10636; K18 P301L tau heparin fibrillization, Alexa594 FP, 6 h; Potency, µM (titrated, usually from 57.7 µM), for inactives: top-dose activity, negative = inhibition, hits mostly inhibitors; actives 0.39% (n = 280,000); also: nearly all actives have a fitted effect of over 55% in size
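Compound effects on tau fibrillization are measured by Alexa 594 fluorescence polarization (ex 555, em 632 nm). K18 P301L tau is used at 15 uM with 0.24 uM labeled tracer, and 20 uM heparin induces aggregation over 6 hr at 37 C.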
Tau fluor counter: counter-screen for tau fibril formation inhibitors | tau K18 P301L Alexa594 fluorescence, heparin fibrillization | actives 0.93% (n = 280,000) | Potency, µM (doses to about 57.7 µM), inactives show at the top dose activity change, negative = decrease | AID 1463; also: nearly all actives have a fitted effect of over 55% in size
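Human tau K18 P301L (15 uM unlabeled, 0.24 uM Alexa 594-labeled) in 100 mM sodium acetate pH 7 with 20 uM heparin, 6 hr at 37 C. ThT 30 uM added, 1 hr ambient; Alexa 594 FP and total fluorescence read at 555/632 nm.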
GoLoco inh red: RGS12 GoLoco-Gai1 interaction inhibition | P63096 | Gai1:RGS12 GoLoco peptide FP, rhodamine, 10 min | Potency, µM (series often up to 61.6 µM), without a hit: at the top dose activity, negative = inhibition, usual class: inhibitors | actives 0.44% (n = 230,000) | AID 880; active = well fitted inhibition curve with a large enough effect, not every such curve was filed as active; inactive = no such curve, though single readings can be large or run the other way; also: nearly all actives have a fitted effect of over 30% in size
TexasRed fluor: Texas Red fluorescence interference in TRb-SRC2 counter-screen; TRb/SRC2 Texas Red total fluorescence interference; Potency, µM (titrated, usually from 106 µM), for the others: at the top dose fluorescence change, negative = quenching; actives 0.29% (n = 280,000); active = well fitted curve in either direction with a large enough effect; inconclusive = small, poorly fitted or top-dose-only effect
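Flags fluorescent or light-absorbing compounds by total fluorescence, S + 2P, at 555 nm excitation and 632 nm emission. Mixture: 20 nM Texas Red SRC2 peptide, 0.6 uM human TRb LBD, 1 uM T3, 5% DMSO; compound exposure 5 h at ambient temperature.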
The depositor's hits bear a star; [ ] = another dose, or the depositor's remark. The list is not random: actives were taken first. Their share in the collection is about 3.2%. Unless noted, calls follow the shape of the dose curve; as a rule, active = well fitted curve in the direction sought with a large enough effect; inconclusive = small, poorly fitted or top-dose-only effect, or another doubt; inactive = no such curve, though single readings can be large; an effect the other way counts as inactive or inconclusive. Unless noted, % is scaled to controls: 0 for no effect and ±100 for the full control effect; potency is read from the fitted curve at half-maximal effect.

How did COc1ccc(-c2c(C)nn(-c3ccccc3)c2N)cc1 do in these assays?
TRb SRC2 PPI: -6%; Tau ThT inhib: -26%; Tau fibril FP: -1%; Tau fluor counter: -19%; GoLoco inh red: 3%; TexasRed fluor: -7%

Results for Cc1ccc(NC(=S)c2nc3ccccc3[nH]2)cc1 ?
TRb SRC2 PPI: 5%; Tau ThT inhib: 7.9µM*; Tau fibril FP: -2%; Tau fluor counter: inconclusive; GoLoco inh red: 3%; TexasRed fluor: 1%

How did CCC1CCCCC1 do in these assays?
TRb SRC2 PPI: -6%; TexasRed fluor: -1%

What do the screens show for `COc1ccc(N2CCN(c3csc4ccc(Cl)cc4c3=O)CC2)cc1`?
TRb SRC2 PPI: 10%; Tau ThT inhib: 6.3µM*; Tau fibril FP: 4%; Tau fluor counter: -22%; TexasRed fluor: 0%

What do the screens show for `O=c1[nH]c2ccc(Br)cc2c(-c2ccccc2)c1N1CCOCC1`?
TRb SRC2 PPI: 10%; Tau ThT inhib: -15%; Tau fibril FP: -4%; Tau fluor counter: -15%; GoLoco inh red: 9%; TexasRed fluor: -3%

How did COc1cccc(=O)c2c(C)n(CC(=O)c3ccccc3)c(C)c12 do in these assays?
TRb SRC2 PPI: 4%; Tau ThT inhib: 14µM*; Tau fibril FP: 9%; Tau fluor counter: inconclusive; GoLoco inh red: 40%; TexasRed fluor: -1%

What do the screens show for `C[Si](C)(C)Cl`?
TRb SRC2 PPI: 5%; GoLoco inh red: -3%; TexasRed fluor: -2%

What do the screens show for `O=C(NCCn1cc(SCc2ccccc2)c2ccccc21)c1cccs1`?
TRb SRC2 PPI: 1%; Tau ThT inhib: inconclusive; Tau fibril FP: inconclusive; Tau fluor counter: 5.6µM*[quencher]; TexasRed fluor: inconclusive

What do the screens show for `CCn1c(=O)c(=O)[nH]c2cc(C(=O)N3CCN(c4ccccc4F)CC3)ccc21`?
TRb SRC2 PPI: 14%; Tau ThT inhib: -7%; Tau fibril FP: 7%; Tau fluor counter: 0%; GoLoco inh red: 128%; TexasRed fluor: 45µM*[fluorescent]

Results for COc1ccc(CC(N)C(=O)N[C@H]2[C@@H](O)[C@H](n3cnc4c(N(C)C)ncnc43)O[C@@H]2CO)cc1 (stereo partly specified) ?
TRb SRC2 PPI: -1%; Tau ThT inhib: -5%; Tau fibril FP: 7%; Tau fluor counter: -3%; GoLoco inh red: -2%; TexasRed fluor: 7%

What do the screens show for `COc1cccc2c1C(=O)c1c(O)c3c(c(O)c1C2=O)C[C@@](O)(C(=O)CO)C[C@@H]3O[C@@H]1C[C@H](N)[C@H](O)[C@H](C)O1`?
TRb SRC2 PPI: 25µM*; Tau ThT inhib: 13µM*; Tau fibril FP: inconclusive; Tau fluor counter: 10%; GoLoco inh red: 11µM*; TexasRed fluor: 45µM*[fluorescent]

How did Cc1ccc2c(c1)N(C(=O)N1CCC(C(=O)NC3CCCCCC3)CC1)CC(C)O2 (stereo unspecified) do in these assays?
TRb SRC2 PPI: -2%; Tau ThT inhib: inconclusive; Tau fibril FP: 8%; Tau fluor counter: 10µM*[quencher]; TexasRed fluor: 3%

How did Cc1ccc(Nc2nc(-c3cccs3)cs2)nc1 do in these assays?
TRb SRC2 PPI: -1%; Tau ThT inhib: 16µM*; Tau fibril FP: -9%; Tau fluor counter: 22µM*[quencher]; GoLoco inh red: 15%; TexasRed fluor: -6%

How did CC[C@@H]1C(c2cccc(Cl)c2)=NN(c2ccc(Br)cc2)[C@H]1C(=O)N1CCOC1=O do in these assays?
TRb SRC2 PPI: 0%; Tau ThT inhib: inconclusive; Tau fibril FP: -6%; Tau fluor counter: inconclusive; GoLoco inh red: -2%; TexasRed fluor: 1%

How did Cc1ccc(C(=O)/C=C/c2ccc3c(c2)OCCO3)c(O)c1 do in these assays?
TRb SRC2 PPI: 4%; Tau ThT inhib: 6.3µM*; Tau fibril FP: 7%; Tau fluor counter: -23%; GoLoco inh red: 5%; TexasRed fluor: -1%

What do the screens show for `CC(C)C(=O)Nc1nc2cc3c(cc2s1)OCO3`?
TRb SRC2 PPI: 3%; Tau ThT inhib: -14%; Tau fibril FP: 0%; Tau fluor counter: -3%; GoLoco inh red: 5%; TexasRed fluor: 1%

Results for Cc1nc(N)sc1N=Nc1ccc(Br)cc1 ?
TRb SRC2 PPI: -3%; Tau ThT inhib: 4µM*; Tau fibril FP: 8%; Tau fluor counter: 16µM*[quencher]; GoLoco inh red: -1%; TexasRed fluor: -10%

How did C=CCN1C(=O)C(CC(=O)O)SC1=Nc1ccc(N=Nc2ccccc2)cc1 (stereo unspecified) do in these assays?
TRb SRC2 PPI: -2%; Tau ThT inhib: 11µM*; Tau fibril FP: 7%; Tau fluor counter: -16%; GoLoco inh red: 8%; TexasRed fluor: -3%

How did O=c1c2c(-c3ccc(Cl)cc3)csc2ncn1/N=C/c1cccc([N+](=O)[O-])c1O do in these assays?
TRb SRC2 PPI: 8%; Tau ThT inhib: 16µM*; Tau fibril FP: 1%; Tau fluor counter: -11%; GoLoco inh red: 12%; TexasRed fluor: -3%

What do the screens show for `CNc1cccc2c1C(=O)c1ccccc1C2=O`?
TRb SRC2 PPI: -1%; Tau ThT inhib: 8.9µM*; Tau fibril FP: -3%; Tau fluor counter: inconclusive; GoLoco inh red: 64%; TexasRed fluor: 12%

What do the screens show for `CCC1CN(C(=O)N2CCC(C(=O)NCc3ccc(C)o3)CC2)c2ccccc2O1` (stereo unspecified)?
TRb SRC2 PPI: -6%; Tau ThT inhib: 12%; Tau fibril FP: -5%; Tau fluor counter: -23%; TexasRed fluor: -5%

Results for Cc1cc(C)c(O)c(Cc2cccc(Cc3cc(C)cc(C)c3O)c2O)c1 ?
GoLoco inh red: 3%[14.2 µM]

Results for O=S(=O)(O)c1ccc(N=Nc2ccccc2)cc1 ?
TRb SRC2 PPI: -6%; Tau ThT inhib: -15%; Tau fibril FP: 10%; Tau fluor counter: -11%; GoLoco inh red: -4%[14.2 µM]; TexasRed fluor: -2%

How did COc1ccc2[nH]c(-c3ccccc3)cc2c1 do in these assays?
TRb SRC2 PPI: 2%; Tau ThT inhib: inconclusive; Tau fibril FP: 9%; Tau fluor counter: 13µM*[quencher]; GoLoco inh red: 0%; TexasRed fluor: -1%

Results for Cc1ccc(N=Nc2c(N)nn3c(C)cc(C)nc23)cc1 ?
TRb SRC2 PPI: -8%; Tau ThT inhib: inconclusive; Tau fibril FP: 0%; Tau fluor counter: -14%; GoLoco inh red: 1%; TexasRed fluor: -8%

What do the screens show for `FC(F)(F)c1ccc2c(c1)C1C=CCC1C(c1ccncc1)N2` (stereo unspecified)?
TRb SRC2 PPI: 12%; Tau ThT inhib: inconclusive; Tau fibril FP: inconclusive; Tau fluor counter: inconclusive; GoLoco inh red: 68%; TexasRed fluor: 6%
